We go through 96 compounds from PubChem BioAssay AID1048 (The Scripps Research Institute Molecular Screening Center, 2008).

Out of some 99,000 compounds screened, about 390 (0.39%) were called active. The entries come from a sample that favours actives as a whole. A number with no mark means an inactive call. Cut-off read from the data, not from the text of the source: active = TR-FRET ratio above about 2000; inactive = the rest.

This assay in a line: signal artefacts in PPARgamma/SRC-3 readout – biochemical, TR-FRET ratio, artefact control for PPARgamma SRC-3 recruitment agonists (AID 1048). To be noted: TR-FRET artefact counter-screen, PPARgamma/SRC-3 format; at 8 µM; active compounds read high. (In general: In TR-FRET formats the signal depends on donor and acceptor labels being close together.)
For `O=C(C1CCN(C2CCN(Cc3cccc4c3OCO4)CC2)CC1)N1CCOCC1`, the TR-FRET ratio was 1420.
The figure for `Cc1cccc(-c2ncc(CN3CCC(CO)(CCCc4ccccc4)CC3)cn2)c1` is 1420; for `COC(=O)c1ccc(/C=N/OCC(=O)Nc2cc(F)ccc2F)cc1` it is 1390; for `CCN(CCCNC(=O)CSc1cc(=O)n(C)c2cc(Cl)ccc12)Cc1ccccc1` it is 2580 (active).
In the case of `CC(C)N1CCC(NC(=O)Nc2ccccc2)CC1`, the TR-FRET ratio was 1620.
As to `CC(C)(C)NC(=O)c1ccc(Cn2cc(C(F)(F)F)ccc2=O)cc1`, the TR-FRET ratio is 1730.
The figure for `CC(C)(C)c1ccc(NC(=O)COC(=O)CCc2nc3ccccc3c(=O)[nH]2)cc1` is 1560; for `CCN1CCN(C(=O)CCN2C(=O)c3ccccc3C2=O)CC1` it is 1540.
The figure for `CCOP(=O)(OCC)C(Nc1ccc([N+](=O)[O-])cc1)c1ccc(Cl)cc1` (stereo unspecified) is 1560.
Take `CC(=O)C1C(c2ccc(Cl)cc2)c2c(n[nH]c2C)CC1(C)O` (stereo unspecified): the TR-FRET ratio was 1710.
For `COCCN(C(=S)Nc1ccccc1OC)C1CCN(C(C)C)CC1`, the TR-FRET ratio is 1690.
The figure for `Cn1nnnc1NCc1ccc(Cl)c(Cl)c1` is 1750; for `CCC(C(=O)OCC(=O)Nc1ccc(C(=O)Nc2ccc(OC)cc2)cc1)c1ccccc1` (stereo unspecified) it is 1460.
Regarding `NC1=NC2(CCCCC2)N(c2ccc(F)cc2F)C(N)=N1`, the TR-FRET ratio was 1410.
As for `O=C(Nc1ccc2ccccc2c1)/C(=C\c1ccc2c(c1)OCO2)NC(=O)c1ccco1`, the TR-FRET ratio was 1560.
The figure for `CN(Cc1ccccn1)Cc1nc(-c2ccc(Cl)cc2)no1` is 1430; for `COc1ccc2c(c1)C(SCC(=O)NCc1ccccc1)CC(C)(C)O2` (stereo unspecified) it is 1590.
In the case of `CCOC(=O)C1C(c2ccc(Cl)cc2)NC(=S)NC1(O)C(F)(F)F` (stereo unspecified), the TR-FRET ratio was 1580.
In the case of `O=[N+]([O-])c1ccccc1SNc1ccccn1`, the TR-FRET ratio was 1510.
Regarding `O=C(CSc1ccc(-c2cccs2)nn1)Nc1ccccc1F`, the TR-FRET ratio is 1640.
The figure for `CC(=O)Nc1ccc(Nc2nc3c(S(=O)(=O)c4ccc(C)c(C)c4)nnn3c3ccccc23)cc1` is 1560.
The figure for `CC/C(Cc1ccccc1)=N/NC(=O)CCn1nnc2ccccc21` is 1860.
The figure for `O=C(Cc1c(F)cccc1Cl)Nc1ccc(-n2cnnn2)cc1` is 1510; for `Cc1ccc2c(c1)C1CN(C)CCC1N2C(=S)Nc1ccc(Cl)cc1Cl` (stereo unspecified) it is 1610; for `CCC(=O)Nc1cc(C(F)(F)F)ccc1N1CCCC1` it is 1710.
Regarding `C=CCn1nc(-c2ccccc2)c2c(C)onc2c1=O`, the TR-FRET ratio was 1650.
As for `COc1ccc(C(=O)NNC(=S)NC(=O)c2ccccc2[N+](=O)[O-])cc1`, the TR-FRET ratio is 1550.
As to `CCN(C(=O)COC(=O)c1cc(NS(=O)(=O)c2ccc(Cl)c([N+](=O)[O-])c2)ccc1O)C1CCCCC1`, the TR-FRET ratio was 1460.
Take `CN(C)c1ccc(/C=N/Nc2cc(N3CCOCC3)nc(N3CCOCC3)n2)cc1`: the TR-FRET ratio was 2070 (active).
Take `Cc1cc(C(=O)NNC(=O)c2cccc(S(=O)(=O)N3CCOCC3)c2)c2ccccc2n1`: the TR-FRET ratio is 1670.
Consider `CCOC(=O)c1c(C)n(C)c2ccc(OC)c(NS(=O)(=O)CC)c12`, for which the TR-FRET ratio was 1490.
Take `O=C(COC(=O)c1c2c(nc3ccccc13)CCCC2)c1ccc(Br)s1`: the TR-FRET ratio was 4220 (active).
Consider `COC(=O)c1ccc(C(=O)OC)c(NC(=S)N2CCN(c3ccc(F)cc3)CC2)c1`, for which the TR-FRET ratio is 1500.
The figure for `Cc1ccc(-c2nc(-c3cccnc3)sc2CC(=O)Nc2ccc(C)c(Cl)c2)cc1` is 3550 (active).
The figure for `Cc1csc(CN(C)C(=O)CC2C(=O)NCCN2CC(C)(C)C)n1` (stereo unspecified) is 1590.
Consider `COn1c(-c2ccc(Cl)cc2Cl)nc2ncccc21`, for which the TR-FRET ratio is 1970.
Take `Cc1ccc2[nH]c(C)c(CCNC(=O)NC3CCCCC3)c2c1`: the TR-FRET ratio was 1590.
The figure for `CCn1c(=O)cc(SCC(=O)NCCC2=CCCCC2)c2ccccc21` is 1710; for `CC(C)(C)NC(=O)COC(=O)c1cc(Cl)ccc1[N+](=O)[O-]` it is 1550.
`CCOC(=O)C1(CCOc2ccccc2)CCN(C(=O)c2cncs2)CC1`: the TR-FRET ratio is 1510.
As to `N/C(Cc1ccc([N+](=O)[O-])cc1)=N\OC(=O)C1CCCCC1`, the TR-FRET ratio is 1640.
Take `CSCC(=O)N1CCCC(C(=O)c2cc(F)ccc2F)C1` (stereo unspecified): the TR-FRET ratio is 1400.
Consider `OCC1(CCc2ccccc2)CCN(Cc2ccc3nsnc3c2)CC1`, for which the TR-FRET ratio is 2140 (active).
Regarding `Cc1ccc(C(=O)NCC(=O)O)s1`, the TR-FRET ratio was 1560.
For the compound `CCc1ccc(OCC(=O)OCC(=O)c2c(N)n(C)c(=O)n(C)c2=O)cc1`, the TR-FRET ratio was 1320.
As to `COc1ccc(-n2c(=S)[nH]c3sc4c(c3c2=O)CCc2ccccc2-4)cc1`, the TR-FRET ratio is 1560.
Consider `Fc1ccc(COc2cccc(-c3n[nH]c(=S)o3)c2)cc1`, for which the TR-FRET ratio was 2970 (active).
With `COCc1c(C(=O)OCc2c(C)noc2C)oc2ccccc12`, the TR-FRET ratio is 1630.
With `O=C(COC(=O)c1c2c(nc3ccccc13)/C(=C\c1cccs1)CCC2)Nc1ccccc1Cl`, the TR-FRET ratio is 1790.
For `CCOC(=O)C1CCCN(C(=O)/C=C/c2ccc(OC)cc2)C1` (stereo unspecified), the TR-FRET ratio is 1570.
On to `O=C(NCCOc1ccccc1F)Nc1ccc(Br)cc1`, for which the TR-FRET ratio is 1530.
The figure for `O=c1c2sccc2nc(SCc2cc(=O)n3ccccc3n2)n1-c1ccc(Br)cc1` is 1730; for `O=C(O)Cc1ccc(-c2ccccc2)cc1` it is 1600; for `COc1ccc(C2(CNC(=O)Cc3ccc(OC)c(OC)c3)CCCC2)cc1` it is 1430.
Turning to `CC(C)N(C(=O)Cn1cc(SCC(=O)N2CCCC2)c2ccccc21)C(C)C`, the TR-FRET ratio was 1440.
As for `O=C(CCC(=O)NNc1nc2ccccc2c2nc(-c3ccccc3)nn12)NCCCN1CCCC1=O`, the TR-FRET ratio was 1570.
Consider `O=C(CC1SC(=Nc2ccccc2F)N(CCN2CCOCC2)C1=O)Nc1ccc(F)cc1F` (stereo unspecified), for which the TR-FRET ratio was 1720.
In the case of `Cc1cc(OCC(=O)NC2CCN(C)CC2)ccc1[N+](=O)[O-]`, the TR-FRET ratio is 1610.
On to `CCc1nccn1S(=O)(=O)c1cccc([N+](=O)[O-])c1`, for which the TR-FRET ratio is 1700.
For the compound `O=C(Nc1ccc([N+](=O)[O-])cc1)C1CC12CCC2` (stereo unspecified), the TR-FRET ratio was 1620.
On to `COc1cc(CNc2ncn[nH]2)ccc1OCc1ccccc1C`, for which the TR-FRET ratio was 1650.
On to `O=C(NCc1ccncc1)NC12CC3CC(CC(C3)C1)C2`, for which the TR-FRET ratio was 1490.
`S=c1[nH]nc(-c2ccccc2)n1/N=C/c1c[nH]c2ccccc12`: the TR-FRET ratio was 1470.
As for `CCOC(=O)c1sc(NC(=O)COc2ncnc3ccccc23)c(C(=O)OCC)c1C`, the TR-FRET ratio was 1650.
Take `COc1ccc(C(=O)NNC(=O)c2cc(C)[nH]n2)cc1`: the TR-FRET ratio is 1480.
With `COc1cc(CN(C)Cc2nc3cc(C(F)(F)F)ccc3c(=O)[nH]2)ccc1OC(F)F`, the TR-FRET ratio was 1340.
Turning to `CCOC(=O)c1c(NC(=O)C(C)Sc2c[nH]c3ccccc23)sc2c1CCC2` (stereo unspecified), the TR-FRET ratio was 3480 (active).
Turning to `Fc1ccccc1Cc1ccc(Cl)nn1`, the TR-FRET ratio was 1250.
For `CN(C)/N=C/c1cn(-c2ccccc2)nc1-c1cccnc1`, the TR-FRET ratio was 1610.
For `CCN(CC)CC(=O)Nc1sc2c(c1C(=O)c1ccccc1C)CCC2`, the TR-FRET ratio was 1510.
The figure for `COc1ccc(OC)c(C(=O)c2ccc(C(=O)N3CCN(Cc4csc(C)n4)CC3)cc2)c1` is 1600; for `O=C(N1CCCCC1)N1CCN(C(=O)N2CCCCC2)CC1` it is 1530.
As to `Cc1ccccc1-c1n[nH]c(=S)n1/N=C/c1ccc(-c2ccccc2Br)o1`, the TR-FRET ratio is 2150 (active).
For `CN1CCN(S(=O)(=O)c2cccc(C(=O)O)c2)CC1`, the TR-FRET ratio is 1540.
The figure for `Cc1ccc(Cl)cc1N1CCN(C(=O)c2cccc3c(=O)c(C)c(-c4ccccc4)oc23)CC1` is 1350; for `CCc1ccc(-n2c(SCc3cc(=O)n4cc(Br)ccc4n3)nc3[nH]ncc3c2=O)cc1` it is 2480 (active); for `COc1cc(/C=C/C(=O)O)cc(S(=O)(=O)Nc2ccccc2SC)c1OC` it is 1430.
Consider `COc1ccccc1NC(=O)COC(=O)Cc1ccc(S(=O)(=O)N2CCCCC2)s1`, for which the TR-FRET ratio is 1680.
The figure for `CN(c1ccccc1)c1nc(N)c([N+](=O)[O-])c(NCc2ccco2)n1` is 1700.
For the compound `O=C1CCCC(O)=C1N=Nc1ccc2ncsc2c1`, the TR-FRET ratio is 1660.
The figure for `CN1/C(=C\C(=O)c2cccnc2Cl)C(C)(C)c2ccccc21` is 1630; for `Cc1c(C(N)=O)sc2ncn(CCOc3ccccc3)c(=O)c12` it is 1550; for `Cc1cccc(NC(=O)c2sc(-c3ccccc3)nc2-c2ccc([N+](=O)[O-])cc2)c1` it is 1630.
The figure for `O=C(Nc1cccc(Cl)c1)c1cc([N+](=O)[O-])ccc1N1CCN(CCO)CC1` is 1540; for `Cc1ccc(C(=O)NC(=S)NCCN2CCOCC2)cc1` it is 1640.
On to `Cc1ccnc(NC(=O)CCC(=O)N(CC(=O)NCCc2ccccc2)Cc2cccs2)c1`, for which the TR-FRET ratio is 1720.
Consider `CC(=O)Nc1ccc(NC(=O)C(C)n2c3ccccc3c3nc(=O)cc(C)n32)cc1` (stereo unspecified), for which the TR-FRET ratio is 1620.
Consider `O=C(N/N=C/c1ccccn1)C12CC3CC(CC(C3)C1)C2`, for which the TR-FRET ratio was 1520.
`O=C(NCc1cccs1)c1cc(-c2ccccn2)nc2ccc(Br)cc12`: the TR-FRET ratio is 2270 (active).
With `COc1cccc(CNC(=O)CCN2C(=S)NC(C)(C)CC2C)c1` (stereo unspecified), the TR-FRET ratio was 1480.
The figure for `Cn1c(=O)cc(SCC(=O)N2CCCC2)c2cc(Cl)ccc21` is 3460 (active); for `CCN(CC)c1ccc(C(=O)N/N=C(\C)c2cccc(OC)c2)cc1` it is 1500; for `Cn1cnnc1Sc1ccc(CN2CCN(C3CCCC3)C(CCO)C2)o1` (stereo unspecified) it is 1420.
On to `Cc1cccc(C)c1NC(=O)C1(C)c2cccc[n+]2CC(=O)N1Cc1cccs1` (stereo unspecified), for which the TR-FRET ratio was 1340.
For the compound `CCOc1ccc(NC(=O)CSc2ncnc3c2sc2ccccc23)cc1`, the TR-FRET ratio was 3140 (active).
As for `COc1cccc(NC(=O)CC(c2ccc(OC(C)C)cc2)c2ccccc2OC)c1` (stereo unspecified), the TR-FRET ratio was 1470.
